# Records with an inconclusive call do not appear. A number with no mark means an inactive call. Calls follow the shape of the dose curve; as a rule, active = well fitted inhibition curve with a large enough effect; inconclusive = small, poorly fitted or top-dose-only effect; inactive = no such curve, though single readings can be large or run the other way.
# Target: Polyunsaturated fatty acid lipoxygenase ALOX15 (Homo sapiens) (UniProt P16050)
# Assay: Confirmation qHTS Assay for Inhibitors of 15-hLO (15-human lipoxygenase)
# Settings: purified enzyme, xylenol orange hydroperoxide absorbance; hits give low values
# Text: Assay Provider: Holman, T.R., University of California, Santa Cruz Screening Center PI: Austin, Christopher P. Screening Center: NIH Chemical Genomics Center Human lipoxygenase 15hLO-1 is a member of the closely related lipoxygenase family of enzymes which catalyze the site-specific oxidation of arachidonic acid to various hormone precursor molecules and as such is a candidate for drug development in a variety of disease areas, such as cancer and inflammation. Inhibition of 15hLO-1 activity was screened by utilizing arachidonic acid as a substrate. The extent of hydroperoxide product formation was measured by a secondary chromogenic reaction in which xylenol orange (XO, Sigma-Aldrich, cat. number 39,818-7) reacts with the ferric ions produced from the reaction between the hydroperoxide and ferrous ions. The Fe(III)-XO complex is characterized with red-shifted absorbance at 560 nm. A purified preparation of human 15hLO-1 was supplied by Professor Ted Holman, University of California, Santa Cruz. This assay includes some confirmation and follow-up compounds for related primary screening assay AID 887.
# Assay Protocol: Buffer: 25 mM Hepes pH 7.5, 0.01% Triton X-100. […] The absorbance at 405 and 573 nm were measured using ViewLux (Perkin-Elmer) High-throughput CCD imager and absorbance protocol settings. The 573-to-405 absorbance ratio was used to compute reaction progress.
# Chain of Polyunsaturated fatty acid lipoxygenase ALOX15 (Homo sapiens) (P16050 whole entry, looked up): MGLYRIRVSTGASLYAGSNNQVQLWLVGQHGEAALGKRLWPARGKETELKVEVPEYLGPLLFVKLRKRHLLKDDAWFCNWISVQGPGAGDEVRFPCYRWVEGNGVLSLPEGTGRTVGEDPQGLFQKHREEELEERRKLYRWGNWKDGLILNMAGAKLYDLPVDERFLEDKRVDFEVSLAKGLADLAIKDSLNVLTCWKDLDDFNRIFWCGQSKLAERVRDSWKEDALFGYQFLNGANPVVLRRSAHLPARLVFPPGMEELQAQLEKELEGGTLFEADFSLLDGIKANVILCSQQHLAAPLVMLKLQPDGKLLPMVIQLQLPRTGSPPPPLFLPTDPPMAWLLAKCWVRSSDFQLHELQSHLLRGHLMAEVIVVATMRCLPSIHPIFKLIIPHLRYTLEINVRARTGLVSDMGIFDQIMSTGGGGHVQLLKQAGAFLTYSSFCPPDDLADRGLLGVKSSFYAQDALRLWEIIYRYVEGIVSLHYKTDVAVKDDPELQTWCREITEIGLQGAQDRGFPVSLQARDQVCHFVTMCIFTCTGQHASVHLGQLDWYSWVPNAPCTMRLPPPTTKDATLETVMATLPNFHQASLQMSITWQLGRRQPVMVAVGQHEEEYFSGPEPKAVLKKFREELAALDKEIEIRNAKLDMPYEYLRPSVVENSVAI
structure (smiles),measurement,value
CCC(C)C(=O)c1c(O)c(C)c2oc3c(C)c(O)c(C(=O)C(C)CC)c(O)c3c2c1O (stereo unspecified),max response,-17.1%
